Results from PubChem BioAssay AID2451 (National Center for Advancing Translational Sciences (NCATS), 2010).
About 2,100 (0.72%) of roughly 290,000 compounds were called active. About 4% were inconclusive and are not listed. The entries come from a sample that favours actives as a whole. Unmarked numbers belong to inactive results. Calls come from the whole dose curve; as a rule, active = well fitted inhibition curve with a large enough effect; inconclusive = small, poorly fitted or top-dose-only effect, or effect the other way; inactive = flat fitted curve, though single readings scatter.

Each compound was assayed against Fructose-bisphosphate aldolase (Giardia intestinalis (strain ATCC 50803 / WB clone C6)) (UniProt A8B2U2) (assay: qHTS Assay for Inhibitors of Fructose-1,6-bisphosphate Aldolase from Giardia Lamblia). Details: purified Giardia FBPA; series mostly up to 59.6 µM; activity, negative = inhibition: at the top concentration.
Summary of the method: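 40 nM FBPA preincubated 10 min at RT with compound (up to 57.5 uM final), then substrate plus GAPDH/TPI/NAD/arsenate coupling and diaphorase/resazurin added. Fluorescence read after 20 min at RT, 525/598 nm.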
% is set by controls: 0 for no effect and ±100 for the full control effect; potency is the fitted concentration of half-maximal effect.
Note: nearly all actives have a fitted effect of over 55% in size.

Fructose-bisphosphate aldolase (Giardia intestinalis (strain ATCC 50803 / WB clone C6)), sequence (A8B2U2 whole entry, looked up): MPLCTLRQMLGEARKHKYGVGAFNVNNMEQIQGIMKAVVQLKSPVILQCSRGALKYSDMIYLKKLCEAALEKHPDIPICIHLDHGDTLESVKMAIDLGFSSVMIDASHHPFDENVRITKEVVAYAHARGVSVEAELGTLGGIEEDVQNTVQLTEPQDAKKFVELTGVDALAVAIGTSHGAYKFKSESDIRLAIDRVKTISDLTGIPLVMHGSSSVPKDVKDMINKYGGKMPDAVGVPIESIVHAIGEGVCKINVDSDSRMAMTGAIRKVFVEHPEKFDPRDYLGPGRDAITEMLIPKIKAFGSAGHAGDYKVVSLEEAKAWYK

SMILES | activity, negative = inhibition [%] | Potency
CC(NC(=O)Cn1cc(C(F)(F)F)cc(Cl)c1=O)c1ccccc1 (configuration not stated) | 0.816 | –
COc1cc(CN2CCN(Cc3ccc(C)cc3)CC2)c([N+](=O)[O-])cc1OC | – | 5.61 µM (active)
CCOC(=O)C1(Cc2cccc(OC)c2)CCCN(C(=O)CCSC)C1 (configuration not stated) | -14.4 | –
Cn1c(=O)n(C)c2cc(S(=O)(=O)Nc3ccc(F)cc3)ccc21 | 0.615 | –
Cn1c(CCCOc2ccc(Cl)cc2Cl)n[nH]c1=S | -0.566 | –
COc1ccccc1CN1CCN(Cc2cc(OC)c(OC)cc2OC)CC1 | – | 25.1 µM (active)
COCCNC(=S)Nc1cc(S(=O)(=O)N2CCOCC2)ccc1N1CCCCC1 | – | 2.81 µM (active)
COc1ccccc1/C=N/N1CCN(Cc2ccccc2Cl)CC1 | -9.55 | –
Cc1cnc(NC(=O)CSc2nnc(-c3ccccc3)n2Cc2ccccc2)s1 | 3.82 | –
CO/N=C(\C(=O)N[C@@H]1C(=O)N2C(C(=O)O)=C(COC(C)=O)CS[C@H]12)c1csc(N)n1 (stereo in doubt) | – | inactive
Cc1nnc(SCC(=O)NC2CCCC2)s1 | -2.13 | –
Cc1cc(C)cc(N(CC(=O)NC2CCCC2)C(=O)CCC(=O)Nc2nccs2)c1 | -3.79 | –
COc1ccc(C2Oc3c(I)c(OC)cc(OC)c3CC2O)cc1OC (configuration not stated) | 7.26 | –
CCCc1nc2ccccc2c(=O)n1NC(=O)c1c(O)c2ccccc2[nH]c1=O | 13.6 | –
CC(CN1CCOCC1)OC(=O)c1ccc(C(C)(C)C)cc1 (configuration not stated) | -23.6 | –
CC1(C)Cc2ccccc2/C(=C/C(=O)c2ccccc2)N1 | 3.19 | –
Cc1ccc(-n2c(SCC(=O)N3CCC(C(=O)O)CC3)nc3ccccc3c2=O)cc1C | 20.7 | –
COc1cccc(C(=O)N2C[C@H]3C[C@@H](C2)c2cccc(=O)n2C3)c1 | 3.02 | –
CCOC(=O)N1CCC(NC(=O)c2ccc3nc(N4CCOCC4)sc3c2)CC1 | 0.489 | –
N#Cc1c(-c2ccccc2)cc(-c2ccccc2)nc1SCC(=O)O | 14.5 | –
CC(=O)NCCC(=O)Nc1cc(S(=O)(=O)N2CCOCC2)ccc1N1CCOCC1 | 6.3 | –
O=C(NC(=S)Nc1ncccn1)c1ccccc1Br | – | 3.98 µM (active)

SMILES | activity, negative = inhibition [%] | Potency
COCCCNCCOCCOc1ccc(Cl)cc1Br | -23.6 | –
O=C(Nc1ccccc1)/C(=C\c1ccco1)NC(=O)c1ccco1 | -17.9 | –
COc1ccccc1-c1nnc(NC(=O)c2ccc3ncsc3c2)o1 | 28.4 | –
Cc1ccccc1C(=O)N1CCC(C(=O)Oc2ccc(C#N)cc2)CC1 | 3.43 | –
COc1ccccc1CCNS(=O)(=O)c1cn(C)nc1C | 3.76 | –
O=C(NC(=S)Nc1ccc(S(=O)(=O)Nc2ncccn2)cc1)c1cccc(Br)c1 | 1.97 | –
CC1C(=O)N(Cc2ccccc2)c2ccccc2N1C(=O)c1ccccc1 (configuration not stated) | -14 | –
COc1ccccc1CN1CCN(C(=O)Cc2ccccc2)CC1 | – | 17.8 µM (active)
CCOCCOC(=O)C1=C(C)NC(=O)NC1c1ccc2c(c1)OCO2 (configuration not stated) | 7.55 | –
CCN(CC(=O)NC(=O)NCc1ccccc1)Cc1nc2ccccc2c(=O)[nH]1 | – | 17.7 µM (active)
COC(=O)N1CCC2(CCCN(Cc3ccccc3OC)C2)CC1 | 5.48 | –
Cc1cccc(S(=O)(=O)N2CN(CC3CCCO3)c3nc4ccccc4nc32)c1 (configuration not stated) | 1.71 | –
O=C(Nc1cccc2ncccc12)C(Cl)(Cl)Cl | 0.917 | –
COc1ccccc1-c1nnc(NC(=O)c2cccc(N3C(=O)CCC3=O)c2)o1 | 10.3 | –
O=C(/C=C/c1ccco1)NC(=S)Nc1ccccc1Br | -12.7 | –
O=C(N/N=C/c1ccccn1)c1cccnc1 | – | 4.46 µM (active)
COc1ccc(CNC(=O)[C@H](Cc2c[nH]c3ccccc23)NC(C)=O)cc1OC | 7.31 | –
CC/C(=N\NC(=O)c1c(C)nc2ccccn12)c1ccc(Cl)cc1 | 3.33 | –
Cc1ccc(O)c(/C=N/NC(=O)COc2ccc3c(C)cc(=O)oc3c2)c1 | 9.07 | –
O=C(CCCC(=O)N1CCN(c2cccc(Cl)c2)CC1)c1ccccc1 | -11.4 | –
Cc1cc(C)cc(NC(=O)C2CCN(c3nc(C)cc(C)n3)CC2)c1 | 9.22 | –
Cc1ccc(CNC(=O)C2CCCN2S(=O)(=O)c2ccc3c(c2)C(C)(C)C(=O)N3C)cc1 (configuration not stated) | -6.54 | –

SMILES | activity, negative = inhibition [%] | Potency
N#Cc1c(N2CCCCC2)nc(N)c2c(N)nc(SCC(=O)O)cc12 | – | 12.6 µM (active)
c1ccc2c(c1)CCc1snnc1-2 | 2.66 | –
Cc1cccc(-n2c(O)c(C=Nc3ccccc3N)c(=O)[nH]c2=O)c1 | 7.74 | –
CCCOC1CCCN(C(=O)c2cc(COc3cncc(Cl)c3)on2)C1 (configuration not stated) | 9.73 | –
C/C(=N\NC(=O)c1cccnc1)c1ccc(-c2ccccc2)cc1 | -7.85 | –
CCc1nnc(NC(=O)CSc2nnc(-c3ccncc3)n2Cc2ccccc2)s1 | 0.288 | –
COC(=O)CC1=NN(c2nc(C)cc(C)n2)C(=O)C1 | – | 5.61 µM (active)
C=CCc1cc(C)ccc1OCCCn1ccnc1 | – | 25.1 µM (active)
Cc1cc(F)ccc1NC(=S)NCCc1ccccc1 | -4.77 | –
CNC(=O)C(=O)N/N=C/c1ccccn1 | -28 | –
O=C(c1ccccc1)N1CCN(C(=O)c2cc3nc(-c4ccccc4)cc(C(F)(F)F)n3n2)CC1 | -1.21 | –
COC(=O)c1ccccc1NC(=O)C1CCN(C(=O)N2CCOc3ccccc32)CC1 | -3.52 | –
CCN(CC(=O)Nc1cccc(S(N)(=O)=O)c1)Cc1nc2ccccc2c(=O)[nH]1 | -26.8 | –
Cc1cccc(-c2nnc(SCC(=O)O)n2Cc2ccccc2)c1 | – | 15.8 µM (active)
CCCC1=Nc2cc(C(=O)NCCN3CCCC3)ccc2Sc2ccccc21 | -13.9 | –
Cc1cc(=O)[nH]c(SCC(=O)Nc2ccc(Br)cc2)n1 | -7.83 | –
COc1ccc(S(=O)(=O)NCCc2c[nH]c3ccccc23)cc1OC | -11 | –
CCOc1ccc(OCC)c(NC(=O)CCS(=O)(=O)c2ccc(C)cc2)c1 | 7.51 | –
Cc1ccc(OCC(=O)Nc2ccc3oc(=O)ccc3c2)cc1C | 10.4 | –
Cc1ccc(N(Cc2cc(=O)[nH]c3ccccc23)C(=O)CCl)cc1 | -5.08 | –
C=CCNC(=S)N/N=C/c1ccc(C)s1 | 5.8 | –
Cc1cccc(NC(=O)CSc2nc3[nH]ncc3c(=O)[nH]2)c1 | -0.944 | –

SMILES | activity, negative = inhibition [%] | Potency
CC(=O)OCCN(CCCn1c(-c2ccncc2)nc2ccccc21)c1nc(-c2ccc(C)cc2)cs1 | -10.8 | –
Cc1ccc(OCc2n[nH]c(=S)n2-c2ccc(C)cc2)cc1 | -0.791 | –
C/C(=N\NC(=O)c1cccc([N+](=O)[O-])c1)c1cccnc1 | -13.4 | –
CC(C)CC(=O)N1CCN(Cc2cccc(Cl)c2)CC1 | -21.7 | –
Cc1cc(C(=O)N/N=C/c2ccc(N3CCOCC3)cc2)c(C)o1 | -0.673 | –
Cc1cccc(NC(=S)NCCc2ccc(Cl)cc2)c1C | -7.76 | –
O=C(N/N=C/c1ccc(O)c2ccccc12)c1cccnc1 | -1.74 | –
C/C(=N\NC(N)=S)c1cccnc1 | – | 15.8 µM (active)
Cc1ccc(NS(=O)(=O)c2ccc3c(c2)oc(=O)n3C)c(C)c1 | -5 | –
CC(=O)NC1CCN(CC(=O)Nc2nccs2)CC1 | – | 10 µM (active)
CCN(CC(=O)Nc1ccc(Cl)c(S(=O)(=O)N(C)C)c1)Cc1nc2ccccc2c(=O)[nH]1 | -22.3 | –
CCCOc1ccc(-c2nc(N)n[nH]2)cc1 | -0.264 | –
Cc1ccc(C(=O)Nc2cccc3ncccc23)cc1[N+](=O)[O-] | -3.73 | –
Oc1c(C=Nc2cccc3nsnc23)ccc2ccccc12 | – | 5 µM (active)
CCCc1nc2ccccc2c(=O)n1/N=C/c1ccc(O)c(O)c1 | – | 2.51 µM (active)
O=S(=O)(Nc1ccc2cn[nH]c2c1)c1ccccc1 | -18.7 | –
CCc1ccc2c(c1)C1(NN=C(c3ccccc3)S1)C(=O)N2 (configuration not stated) | – | 15.8 µM (active)
COc1cc(NC(=O)C2=CC(c3ccc(C)cc3)=NS(=O)(=O)N2C)cc(OC)c1OC | -11.6 | –
Cc1ccc(/C=C(\C#N)C(=O)Nc2cccc3ncccc23)o1 | – | 5.61 µM (active)
COc1cc(OC)c(C(=S)N2CCCC2)cc1OC | -20.3 | –
O=C(NC(=S)N1C[C@H]2C[C@H](C1)c1cccc(=O)n1C2)c1ccc(F)cc1 | – | 7.94 µM (active)
COc1ccc(C2c3[nH]c4ccccc4c3C[C@H]3C(=O)N(CC(C)C)CC(=O)N23)c(OC)c1 (some centres not stated) | 8.11 | –

SMILES | activity, negative = inhibition [%] | Potency
Cc1ccc(S(=O)(=O)N(CCCN(C)C)Cc2ccc3c(c2)OCO3)cc1 | 17.3 | –
CCCCOC(=O)Nc1nnc(CC(=O)NCc2ccccc2)s1 | -0.363 | –
COc1ccc(NC(=O)c2cc(-c3cc(OC)c(OC)c(OC)c3)nc3ccccc23)c(OC)c1 | 7.02 | –
Cc1nc(-c2ccc(Cl)cc2)sc1C(=O)NN | -0.949 | –
CNC(=S)N/N=C/c1ccc(N2CCOCC2)s1 | – | 12.6 µM (active)
Nc1c(C(=O)NCc2ccccc2)nnn1Cc1cccc(Cl)c1 | -0.252 | –
COc1ccc(C(=O)CC(=O)c2ccc(C)cc2)c(O)c1 | 0.0144 | –
NC(=O)CC(NC(=O)Cc1ccc(Br)cc1)c1ccc(NC2CC3CCC2C3)c([N+](=O)[O-])c1 (configuration not stated) | -10.4 | –
COc1ccc(CNCCc2c[nH]c3ccccc23)cc1OC | – | 17.8 µM (active)
COc1cc(CN2CC(C)CC(C)C2)cc([N+](=O)[O-])c1O (configuration not stated) | -12.8 | –
CN(C)CCOc1ccc(Cl)cc1C(C)(C)C | – | 14.1 µM (active)
O=C(O)C(c1ccccc1)N1C(=O)/C(=C\c2ccc(-c3cccc(Cl)c3)o2)SC1=S (configuration not stated) | 0.845 | –
CCOc1cccc(NC(=O)C2CCCN(S(=O)(=O)c3ccc(OC)cc3)C2)c1 (configuration not stated) | 0.161 | –
CCCCC(=O)N/N=C/c1c(O)n(-c2ccccc2)c(=O)[nH]c1=O | – | 8.89 µM (active)
O=c1[nH]c(=O)n(-c2ccccc2)c(O)c1C=NC12CN3CN(CN(C3)C1)C2 | -0.226 | –
CCc1ccc2c(c1)C(c1ccc([N+](=O)[O-])cc1)=NNC(c1ccccc1)=N2 | 0.182 | –
O=C(Nc1cccc(Cl)c1)c1cc(S(=O)(=O)N2CCCCC2)c[nH]1 | 7.52 | –
CCS(=O)(=O)Nc1ccc(C(=O)NCCSc2ccccc2)cc1 | 9.82 | –
CCNC(=O)N1CCCC(C(=O)c2ccc(-c3ccccc3)cc2)C1 (configuration not stated) | -6.72 | –
